Results filed as inconclusive are left out. A number with no mark means an inactive call. Calls of active or inactive are those of the source. The call rests on the fitted dose curve; in most records, active means well fitted inhibition curve with a large enough effect; inconclusive means small, poorly fitted or top-dose-only effect; inactive means flat fitted curve, though single readings scatter.
On the % scale 0 is the no-effect control and ±100 the full control effect; potency means the concentration at half of the fitted maximal effect.

In the assay the target is Luciferin 4-monooxygenase (Photinus pyralis) (UniProt P08659). In words: qHTS Assay for Inhibitors of Firefly Luciferase from the GSK Published Protein Kinase Inhibitor Set. The settings on record: purified firefly luciferase, luminescence inhibition; series mostly up to 57.5 µM; activity change, negative = inhibition: at the top concentration. The text has this: FLuc (firefly luciferase) is the prototypical bioluminescent reporter gene from Photinus pyralis.[1] The enzyme catalyzes the oxidation luciferin via luciferin-AMP to produce light. FLuc is used in cell-based reporter gene-based assays for screening small molecule chemical libraries. However, small molecule luciferase inhibitors present in most large chemical libraries are often enriched in the output of high throughput screens using this reporter sometimes complicating interpretation and candidate selection.
Luciferin 4-monooxygenase (Photinus pyralis), sequence (P08659 whole entry, looked up): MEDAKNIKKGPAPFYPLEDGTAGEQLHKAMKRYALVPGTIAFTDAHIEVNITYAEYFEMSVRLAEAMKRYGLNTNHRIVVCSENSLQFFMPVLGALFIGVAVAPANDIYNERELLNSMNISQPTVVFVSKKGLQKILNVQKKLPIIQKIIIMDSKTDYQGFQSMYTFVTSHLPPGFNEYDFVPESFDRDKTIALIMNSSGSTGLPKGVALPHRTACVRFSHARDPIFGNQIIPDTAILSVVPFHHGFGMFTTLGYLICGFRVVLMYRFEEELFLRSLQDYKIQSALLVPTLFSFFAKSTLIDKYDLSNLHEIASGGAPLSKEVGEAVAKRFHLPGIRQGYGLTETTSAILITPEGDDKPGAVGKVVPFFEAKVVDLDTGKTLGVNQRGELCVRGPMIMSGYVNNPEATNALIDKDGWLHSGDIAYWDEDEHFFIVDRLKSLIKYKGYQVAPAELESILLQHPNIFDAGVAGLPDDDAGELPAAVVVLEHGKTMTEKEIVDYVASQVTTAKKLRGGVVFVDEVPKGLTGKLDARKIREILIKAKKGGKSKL
RLuc is a bioluminescent reporter gene luciferase from Renilla reniformis, also known as the sea pansy. RLuc uses the luciferin substrate coelenterazine. RLuc is often used in combination with the nonhomologous luciferase FLuc (firefly luciferease) as a trasfection or pathway normalization control. Recently, non-homologous reporters have been described for high throughput screening 'coincidence' reporter gene strategies.
1. Fan F, Wood KV (2007) Bioluminescent assays for high-throughput screening. Assay Drug Dev Technol 5: 127-136.
2. Thorne N, Inglese J, Auld DS (2010) Illuminating insights into firefly luciferase and other bioluminescent reporters used in chemical biology. Chem Biol 17: 646-657.
3. […] Chem Biol 19: 1060-1072.
4. Michelini E, Cevenini L, Mezzanotte L, Coppa A, Roda A (2010) Cell-based assays: fuelling drug discovery. Anal Bioanal Chem 398: 227-238.
5. Cheng KC, Inglese J (2012) A coincidence reporter-gene system for high-throughput screening. Nat Methods 9: 937.
Biochemical firefly luciferase enzyme assay
NCGC Assay Protocol Summary:
Reagents: 50mM Tris acetate, pH 7.5; 10mM Mg acetate; 10uM D-luciferin (Sigma #L9504); 10uM ATP; 0.01% Tween-20; 0.05% BSA; 10nM P. pyralis luciferase (Sigma #L9506)
Control compounds used were two known firefly luciferase inhibitors (compounds (2) and (5) in Auld et al., 2010), and DMSO.
Three microliters containing firefly luciferase substrates in buffer (final concentrations: 50mM Tris acetate, pH 7.5, 10mM Mg acetate, 0.01% Tween-20, 0.05% BSA, 10uM D-luciferin, and 10uM ATP) are dispensed into each well of a Greiner white, solid-bottom 1536-well format plate using a flying reagent dispenser (FRD). These assay plates were then treated with 23nL of compound or DMSO using a Kalypsys pin tool, which allows for delivery of a 7-point interplate titration of each compound to the assay plates (quantitative HTS), with final compound concentrations ranging from approximately 60uM to 300pM. One microliter of firefly luciferase in 50mM Tris-acetate buffer was then delivered by FRD to each well for a final enzyme concentration of 10nM. Luciferase activity was then measured using an Envision plate reader (PerkinElmer), with an average incubation time of 5 min.
Background: qHTS replaces the single test concentration by a dilution series.
For the compound `CCN(CC)S(=O)(=O)c1ccc(OC)c(Nc2ncc(-c3ccccc3)o2)c1`, the “activity change, negative = inhibition” value was 0.125%. On the same count and under the same terms, next, `COC(=O)c1sc(-n2cnc3cc(OC)c(OC)cc32)cc1OCc1ccccc1C(F)(F)F`: 7.89%; `Cc1ccc2c(-c3ccnc(Nc4ccccc4)n3)c(-c3ccc(F)cc3)nn2n1`: 1.59%; `Nc1nonc1-c1nc2cnccc2n1C1CC1`: 5.21%. With `CC(Oc1cc(-n2cnc3ccc(OCC4CCN(C)CC4)cc32)sc1C(N)=O)c1ccccc1Cl` (stereo not given), the “activity change, negative = inhibition” value was 8.04%. Regarding `CN1CCC(C(=O)Nc2n[nH]c3nc(-c4ccc(O)cc4)c(Br)cc23)CC1`, the Potency result is “inactive”.

On to `CCS(=O)(=O)c1ccc(OC)c(Nc2ncc(-c3cccc(F)c3)o2)c1`, for which the “activity change, negative = inhibition” value is 7.1%. Same read-out and setting: next, `CCn1cc(-c2ccnc3[nH]ccc23)c(-c2cccc(NC(=O)Nc3ccc(OCc4ccccc4)cc3)c2)n1`: 17.6%; `NC(=O)c1sc(-n2cnc3ccc(C(F)(F)F)cc32)cc1OCc1ccccc1Br`: -6.69%; `Nc1nccc(-c2c(-c3ccc(F)cc3)nn3cc(C(F)(F)F)ccc23)n1`: -2.4%. Regarding `O=C1Nc2ccc(C(=O)c3ccco3)cc2/C1=C/c1cc(Cl)c(O)c(Cl)c1`, the Potency was 18.3 µM (active). As for `CS(=O)(=O)Nc1ccc(-c2cc(-c3ccccc3)cc(C(N)=O)c2N)cc1`, the “activity change, negative = inhibition” value is 24.7%. Still for that read-out and setting: next, `NC(=O)c1ccc2c(-c3ccnc(NCCCO)n3)c(-c3ccc(F)cc3)nn2c1`: -9.6%. On the same count and under the same terms, next, `CS(=O)(=O)CCNCc1nc(-c2ccc3ncnc(Nc4ccc(F)c(Cl)c4)c3c2)cs1`: 4.87%; `CC(Oc1cc(-n2cnc3ccc(OC4CCN(C)CC4)cc32)sc1C(N)=O)c1ccccc1Cl` (stereo not given): 4.46%; `Nc1nccc(-c2c(-c3ccc(F)cc3)ncn2C2CCNCC2)n1`: 13.5%.

Consider `CNC(=O)c1cncc(C=Cc2ccccc2C)c1`, for which the “activity change, negative = inhibition” value was 9.18%. Regarding `NS(=O)(=O)c1cccc(-c2cc3ccncc3cc2OCc2ccccc2)c1`, the “activity change, negative = inhibition” value is -9.85%. On to `COc1cccc(C=NNc2ncnc3c2cnn3-c2cccc(OC)c2)c1`, for which the “activity change, negative = inhibition” value was -14.2%.

Consider `COc1cc(N2CCN(C(C)C)CC2)ccc1Nc1nc(Nc2cccc(F)c2C(=O)O)c2cc[nH]c2n1`, for which the “activity change, negative = inhibition” value is 0.459%. Take `Nc1ncnc2occ(-c3ccc(NC(=O)Nc4cccc(C(F)(F)F)c4)cc3)c12`: the “activity change, negative = inhibition” value is 4.49%. Still for that read-out and setting: next, `COc1cccc(-n2nc(C)c3c(NN=C(C)c4ccncc4)ncnc32)c1`: -0.792%; `CC1=C(C(=O)Nc2cc(Cl)c3[nH]ncc3c2)C(c2ccc(C(F)(F)F)cc2)CC(=O)N1` (stereo not given): 7.74%; `COc1cc2ncn(-c3cc(OCc4ccccc4S(C)(=O)=O)c(C#N)s3)c2cc1OC`: 5.28%.

`Cc1ccc(Nc2ccnc(Nc3cccc(C(N)=O)c3)n2)cc1O`: the Potency was 1.46 µM (active). `N#Cc1cccc(Nc2nccc(-c3cnn4ncccc34)n2)c1`: the “activity change, negative = inhibition” value is 6.81%.

On to `N#Cc1c(NC(=O)c2ccc(F)cc2)sc2c1CCCC2`, for which the Potency was 0.919 µM (active). For the compound `CCCN1CCC(c2ccc(Nc3nc(Nc4cc(F)ccc4C(N)=O)c4cc[nH]c4n3)c(OC)c2)CC1`, the “activity change, negative = inhibition” value is 27.5%. Consider `O=C1NC(=O)C(c2ccc(Cl)cc2)=C1Nc1ccc(Cl)c(C(=O)O)c1`, for which the “activity change, negative = inhibition” value was -1.4%. On to `CCS(=O)(=O)c1ccc(OC)c(Nc2ncc(-c3cccc(-c4ccccc4F)c3)o2)c1`, for which the “activity change, negative = inhibition” value was -18.1%. `CC(=Nc1ccc(S(N)(=O)=O)cc1)c1c(O)[nH]c2ccccc12`: the Potency was 3.66 µM (active).

With `COc1cc2ncn(-c3cc(OCCc4ccccc4)c(C(N)=O)s3)c2cc1OC`, the “activity change, negative = inhibition” value was 0.383%. Still for that read-out and setting: under `COc1cc2ncn(-c3cc(OCc4ccccc4Cl)c(C(N)=O)s3)c2cc1OC` stands 8.26%; under `CN1CCC(C(=O)Nc2n[nH]c3nnc(-c4ccccc4)cc23)CC1`, 4.91%; under `COc1cc2c(cc1Nc1nc(Nc3cccc(F)c3C(N)=O)c3cc[nH]c3n1)N(C(=O)CN1CCN(C(C)C)CC1)CC2`, 4.88%. Same read-out and setting: next, `CCS(=O)(=O)c1ccc(OC)c(Nc2ncc(-c3cccc(OC)c3)o2)c1`: -4.23%; `Oc1cccc(-c2nc(-c3ccccc3)[nH]c2-c2ccncc2)c1`: -4.49%.

Consider `CN(C)CCOc1ccc(-c2nc(-c3ccc4c(c3)CCC4=NO)c(-c3ccncc3)[nH]2)cc1`, for which the Potency was 14.6 µM (active). On the same count and under the same terms, under `Cc1c2ccc(N(C)c3ccnc(Nc4cccc(S(N)(=O)=O)c4)n3)cc2nn1C` stands 13 µM (active).

As to `c1ccc(Oc2ccc(Nc3ncc(-c4ccccc4)o3)cc2)cc1`, the “activity change, negative = inhibition” value is -13.6%.
